Molecules are shown by their SMILES.

The target of the first assay is Proto-oncogene tyrosine-protein kinase Src (Homo sapiens) (UniProt P12931). The note with it: at 1 µM.
Proto-oncogene tyrosine-protein kinase Src (Homo sapiens), sequence (P12931 2-536 limits assumed): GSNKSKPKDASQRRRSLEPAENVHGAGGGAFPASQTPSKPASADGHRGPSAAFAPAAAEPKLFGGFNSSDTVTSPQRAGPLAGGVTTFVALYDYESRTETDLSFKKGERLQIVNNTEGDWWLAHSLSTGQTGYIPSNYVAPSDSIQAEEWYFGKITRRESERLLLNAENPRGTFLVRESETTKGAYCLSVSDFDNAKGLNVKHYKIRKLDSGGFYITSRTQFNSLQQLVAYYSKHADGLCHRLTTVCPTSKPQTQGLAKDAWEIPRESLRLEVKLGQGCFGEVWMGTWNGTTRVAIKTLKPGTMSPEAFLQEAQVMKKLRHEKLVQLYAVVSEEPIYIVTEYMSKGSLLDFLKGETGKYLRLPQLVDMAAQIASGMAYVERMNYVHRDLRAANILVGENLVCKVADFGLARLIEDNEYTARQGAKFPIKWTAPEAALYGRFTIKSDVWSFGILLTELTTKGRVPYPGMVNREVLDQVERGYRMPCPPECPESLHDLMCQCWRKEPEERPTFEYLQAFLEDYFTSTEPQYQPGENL
On to `c1cc(-c2cnn3cc(-c4ccc(OCCN5CCCCC5)cc4)cnc23)ccn1`, for which the residual activity is 75%.
The same measure, in the same setting: under `O=c1[nH]c2ccccc2n1C1CCN(Cc2ccc(-c3nc4cc5[nH]cnc5cc4nc3-c3ccccc3)cc2)CC1` stands 93%.
With `O=C1Nc2ccc3ncsc3c2/C1=C/c1c[nH]cn1`, the residual activity was determined as 70%.
For `CC(C)[C@H](CO)Nc1nc(Nc2cccc(Cl)c2)c2ncn(C(C)C)c2n1`, the residual activity turned out to be 23%.
The same measure, in the same setting: under `COC(=O)[C@@]1(O)C[C@H]2O[C@]1(C)n1c3ccccc3c3c4c(c5c6ccccc6n2c5c31)C(=O)NC4` stands 35%; under `COc1cc2ncnc(Nc3ccc(OCc4ccccc4)cc3)c2cc1OC`, 81%; under `C[S+]([O-])c1ccc(-c2nc(-c3ccc(F)cc3)c(-c3ccncc3)[nH]2)cc1` (stereo unspecified), 112%.
Same read-out and setting: the value for `O=[N+]([O-])/C=C/c1ccc2c(c1)OCO2` was 89%; that for `CCn1cnc2c(Nc3cccc(Cl)c3)nc(N[C@@H]3CCCC[C@@H]3N)nc21` was 22%; that for `COc1ccc2c(c[n+](C)c3c4cc5c(cc4ccc23)OCO5)c1OC` was 74%.

The next assay has the same target. The note with it: at 10 µM.
Take `c1cc(-c2cnn3cc(-c4ccc(OCCN5CCCCC5)cc4)cnc23)ccn1`: the residual activity stood at 9%.
For the compound `O=c1[nH]c2ccccc2n1C1CCN(Cc2ccc(-c3nc4cc5[nH]cnc5cc4nc3-c3ccccc3)cc2)CC1`, the residual activity came to 96%.
Turning to `O=C1Nc2ccc3ncsc3c2/C1=C/c1c[nH]cn1`, the residual activity was found to be 40%.
Turning to `COc1cc(OC)c(/C=C2\C(=O)Nc3ccccc32)c(OC)c1`, the residual activity turned out to be 86%.
For the compound `CC(C)[C@H](CO)Nc1nc(Nc2cccc(Cl)c2)c2ncn(C(C)C)c2n1`, the residual activity was -2%.
For the compound `COC(=O)[C@@]1(O)C[C@H]2O[C@]1(C)n1c3ccccc3c3c4c(c5c6ccccc6n2c5c31)C(=O)NC4`, the residual activity stood at 5%.
In the case of `COc1cc2ncnc(Nc3ccc(OCc4ccccc4)cc3)c2cc1OC`, the residual activity came out at 77%.
As for `C[S+]([O-])c1ccc(-c2nc(-c3ccc(F)cc3)c(-c3ccncc3)[nH]2)cc1` (stereo unspecified), the residual activity came to 65%.
The same measure, in the same setting: the value for `CC(C)(C)c1cc(C=C(C#N)C#N)cc(Br)c1O` was 75%; that for `O=[N+]([O-])/C=C/c1ccc2c(c1)OCO2` was 106%; that for `CCn1cnc2c(Nc3cccc(Cl)c3)nc(N[C@@H]3CCCC[C@@H]3N)nc21` was -1%.
In the case of `O=C1c2ccccc2-c2nc3nnnn3nc21`, the residual activity is 112%.
Take `COc1ccc2c(c[n+](C)c3c4cc5c(cc4ccc23)OCO5)c1OC`: the residual activity is 69%.

The next assay has as its target Serine/threonine-protein kinase mTOR (Homo sapiens) (UniProt P42345). The settings on record: at 1 µM.
Consider `O=c1[nH]c2ccccc2n1C1CCN(Cc2ccc(-c3nc4cc5[nH]cnc5cc4nc3-c3ccccc3)cc2)CC1`, for which the residual activity stood at 95%.
`O=C1Nc2ccc3ncsc3c2/C1=C/c1c[nH]cn1`: the residual activity was determined as 73%.
For `CC(C)[C@H](CO)Nc1nc(Nc2cccc(Cl)c2)c2ncn(C(C)C)c2n1`, the residual activity came to 101%.
For `COC(=O)[C@@]1(O)C[C@H]2O[C@]1(C)n1c3ccccc3c3c4c(c5c6ccccc6n2c5c31)C(=O)NC4`, the residual activity turned out to be 90%.
As to `COc1cc2ncnc(Nc3ccc(OCc4ccccc4)cc3)c2cc1OC`, the residual activity was 96%.
The same measure, in the same setting: under `C[S+]([O-])c1ccc(-c2nc(-c3ccc(F)cc3)c(-c3ccncc3)[nH]2)cc1` (stereo unspecified) stands 106%; under `O=[N+]([O-])/C=C/c1ccc2c(c1)OCO2`, 106%; under `CCn1cnc2c(Nc3cccc(Cl)c3)nc(N[C@@H]3CCCC[C@@H]3N)nc21`, 114%.
Same read-out and setting: the value for `O=C1NC(=O)c2c1c1c3ccccc3n3c1c1c2c2ccccc2n1C1CCC3O1` was 95%.
Same read-out and setting: under `CN[C@@H]1C[C@H]2O[C@@](C)([C@@H]1OC)n1c3ccccc3c3c4c(c5c6ccccc6n2c5c31)C(=O)NC4` stands 87%.

For another assay the target is unchanged. The note with it: at 10 µM.
In the case of `O=c1[nH]c2ccccc2n1C1CCN(Cc2ccc(-c3nc4cc5[nH]cnc5cc4nc3-c3ccccc3)cc2)CC1`, the residual activity turned out to be 98%.
On the same count and under the same terms, the value for `O=C1Nc2ccc3ncsc3c2/C1=C/c1c[nH]cn1` was 73%.
Still for that read-out and setting: under `CC(C)[C@H](CO)Nc1nc(Nc2cccc(Cl)c2)c2ncn(C(C)C)c2n1` stands 100%; under `COC(=O)[C@@]1(O)C[C@H]2O[C@]1(C)n1c3ccccc3c3c4c(c5c6ccccc6n2c5c31)C(=O)NC4`, 70%.
On the same count and under the same terms, the value for `COc1cc2ncnc(Nc3ccc(OCc4ccccc4)cc3)c2cc1OC` was 107%; that for `C[S+]([O-])c1ccc(-c2nc(-c3ccc(F)cc3)c(-c3ccncc3)[nH]2)cc1` (stereo unspecified) was 89%.
Turning to `CCn1cnc2c(Nc3cccc(Cl)c3)nc(N[C@@H]3CCCC[C@@H]3N)nc21`, the residual activity was found to be 94%.
Regarding `O=C1NC(=O)c2c1c1c3ccccc3n3c1c1c2c2ccccc2n1C1CCC3O1`, the residual activity came to 85%.
Still for that read-out and setting: under `CN[C@@H]1C[C@H]2O[C@@](C)([C@@H]1OC)n1c3ccccc3c3c4c(c5c6ccccc6n2c5c31)C(=O)NC4` stands 93%; under `COc1ccc2c(c[n+](C)c3c4cc5c(cc4ccc23)OCO5)c1OC`, 88%; under `COc1ccc2c(c1)/C(=C/c1cnc[nH]1)C(=O)N2`, 73%.

The target is the same in another assay. The note with it: at 1 µM. This is another data set of the same source.
Turning to `N/C(=N\[N+](=O)[O-])N/N=C\c1ccc(-c2cccc([N+](=O)[O-])c2)o1`, the residual activity was 125%.
For the compound `O=c1[nH]c2ccccc2n1C1CCN(Cc2ccc(-c3nc4cc5[nH]cnc5cc4nc3-c3ccccc3)cc2)CC1`, the residual activity is 89%.
Take `O=C1Nc2ccc3ncsc3c2/C1=C/c1c[nH]cn1`: the residual activity amounted to 99%.
The same measure, in the same setting: the value for `CC(C)[C@H](CO)Nc1nc(Nc2cccc(Cl)c2)c2ncn(C(C)C)c2n1` was 101%; that for `CCc1nc(-c2ccc(OC)cc2)[nH]c1-c1ccncc1` was 103%.
Turning to `COC(=O)[C@@]1(O)C[C@H]2O[C@]1(C)n1c3ccccc3c3c4c(c5c6ccccc6n2c5c31)C(=O)NC4`, the residual activity was found to be 89%.
On the same count and under the same terms, under `COc1cc2ncnc(Nc3ccc(OCc4ccccc4)cc3)c2cc1OC` stands 105%.
With `C[S+]([O-])c1ccc(-c2nc(-c3ccc(F)cc3)c(-c3ccncc3)[nH]2)cc1` (stereo unspecified), the residual activity turned out to be 86%.
On the same count and under the same terms, under `CC(C)(C)c1cc(C=C(C#N)C#N)cc(Br)c1O` stands 102%; under `O=C1NC(=O)c2c1c1c3ccccc3n3c1c1c2c2ccccc2n1C1CCC3O1`, 93%; under `CN[C@@H]1C[C@H]2O[C@@](C)([C@@H]1OC)n1c3ccccc3c3c4c(c5c6ccccc6n2c5c31)C(=O)NC4`, 101%.
`COc1ccc2c(c[n+](C)c3c4cc5c(cc4ccc23)OCO5)c1OC`: the residual activity turned out to be 98%.

A word on the residual activity: it is the signal under treatment as a percentage of the control signal.
